According to PubChem BioAssay AID709 (SRMLSC, 2007):
The campaign covered roughly 65,000 compounds. About 3,600 (5.5%) were called active. The full list was thinned out, with actives kept by preference. Unmarked numbers belong to inactive results.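 Rule for the calls: active = at 10 µM, mean starting fluorescence two-fold or more over control wells; inactive = the rest.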

assay: intrinsic fluorescence of library compounds, ex339/em460 – biochemical, MLSMR library, data from DPM-DC assay, artefact control, profiling panel (AID 709); conditions: compound autofluorescence, ex339/em460 nm, NADH buffer; at 10 µM; stronger effect = higher value; 1 = no-compound wells, NADH background;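 note: signal is the first read of a kinetic run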

In order of falling fluorescence fold increase:
1. Cn1c(=NC(=O)c2ccco2)sc2cccc(F)c21  1.85
2. COc1ccc(N2CCN(C(=O)CSc3ncnc4c3cnn4-c3ccc(OC)cc3)CC2)cc1  1.23
3. O=S(=O)(O)c1nc2ccccc2n1Cc1ccc(Cl)cc1  1.22
4. O=C(Cn1nnc(-c2ccc3c(c2)OCO3)n1)NCc1ccco1  1.15
5. CCCOc1ccc(-c2nc(N)n[nH]2)cc1  1.14
6. COC(=O)C1=C(C)N(C)C(C)=C(C(=O)OC)C1c1cccc(Br)c1  1.12
7. CN1CCN(Cc2nc3c(c(=O)n(C)c(=O)n3C)n2Cc2cccc3ccccc23)CC1  1.12
8. CCOc1ccccc1N(CC(=O)Nc1ccccc1C(=O)OC)S(C)(=O)=O  1.11
9. COc1ccc(-n2c(C)nc3c(cnn3-c3ccccc3)c2=O)cc1  1.1
10. C=CCNC(=O)CCCOc1cccc(C)c1  1.09
11. CCOc1ccc(C(CC(=O)O)NC(=O)COc2ccccc2)cc1 (stereo not drawn)  1.07
12. CC(=O)N=c1ncn(CC(COC(C)=O)OC(C)=O)c2nc[nH]c12 (stereo not drawn)  1.07
13. Cn1nnnc1SCc1cc(=O)[nH]c2ccccc12  1.06
14. C1=C(CCNc2ncnc3c2cnn3-c2ccccc2)CCCC1  1.05
15. CC12CN3CC(C)(CN(C1)C3c1ccc(Cl)cc1Cl)C2=O (stereo not drawn)  1.04
16. O=C1c2ccccc2C(O)N1Cc1ccccc1Cl (stereo not drawn)  1.04
17. O=C(CSc1nnc(Cc2ccccc2)n1-c1ccccc1)N1CCOCC1  1.04
18. c1ccc(-n2ncc3c(N4CCCC4)ncnc32)cc1  1.04
19. CC(=O)c1cccc(NC(=O)c2ccncc2)c1  1.03
20. Cc1nc(NC(=O)C23CCC(C)(C(=O)O2)C3(C)C)sc1C (stereo not drawn)  1.02
21. CCCCOCCCNC(=O)c1ccccc1OCC  1
22. Cc1ccc(-n2ncc3c(N4CCN(c5ccc(F)cc5)CC4)ncnc32)c(C)c1  1

With N#Cc1c(N)n(CCOC(=O)c2ccc(Cl)cc2)c2nc3ccccc3nc12 the fluorescence fold increase was 2.28 (active).
In the case of CCOc1ccccc1C1C(C(=O)OC)=CN(C)C=C1C(=O)OC, the fluorescence fold increase is reported as 4.81 (active).
For COC(=O)C1=CN(C)C=C(C(=O)OC)C1c1ccc(Cl)cc1Cl, the fluorescence fold increase was 2.14 (active).
With COc1ccc(-n2ncc3c(N4CCc5ccccc54)ncnc32)cc1 the fluorescence fold increase was 3.76 (active).
With Cc1cccc(-n2ncc3c(N4CCc5ccccc54)ncnc32)c1 the fluorescence fold increase was 2.26 (active).
In the case of COc1ccc(-n2ncc3c(N4CCCc5ccccc54)ncnc32)cc1, the fluorescence fold increase is reported as 2.48 (active).
